Laboratory results: PubChem BioAssay (EPA / NIEHS)
Inconclusive results are not listed. The source holds several records for some structures; these can differ, active in one and inactive in another. Active and inactive are the calls of the source. The calls were made as follows, unless noted: active = hit-call score of the fitted dose curve at least 0.9, where 1 is the maximum; inactive = score below 0.9.

Legend:
[1] = ATG_NFI_CIS: Attagene CIS-FACTORIAL HepG2 Assay for human Nuclear Factor I (NFI) (AID 2282989); conditions: HepG2 cis-regulatory reporter, NFI response element transcription; actives raise or lower the signal
Method in brief: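 After transient transfection of HepG2 with cis-promoter reporter constructs and 24 h dosing, RNA is reverse-transcribed, amplified, 6-FAM end-labelled and HpaI-digested before capillary analysis. Bidirectional curve fitting against DMSO.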

[2] = molecular target: Myc proto-oncogene protein (Homo sapiens) (UniProt P01106); assay: ATG_Myc_CIS: Attagene CIS-FACTORIAL HepG2 Assay for human Myelocytomatosis (Myc) Proto-Oncogene Transcription Factor (AID 2282990); conditions: HepG2, Attagene cis-reporter transcription factor activity; actives raise or lower the signal
Chain of Myc proto-oncogene protein (Homo sapiens) (P01106 whole entry, looked up): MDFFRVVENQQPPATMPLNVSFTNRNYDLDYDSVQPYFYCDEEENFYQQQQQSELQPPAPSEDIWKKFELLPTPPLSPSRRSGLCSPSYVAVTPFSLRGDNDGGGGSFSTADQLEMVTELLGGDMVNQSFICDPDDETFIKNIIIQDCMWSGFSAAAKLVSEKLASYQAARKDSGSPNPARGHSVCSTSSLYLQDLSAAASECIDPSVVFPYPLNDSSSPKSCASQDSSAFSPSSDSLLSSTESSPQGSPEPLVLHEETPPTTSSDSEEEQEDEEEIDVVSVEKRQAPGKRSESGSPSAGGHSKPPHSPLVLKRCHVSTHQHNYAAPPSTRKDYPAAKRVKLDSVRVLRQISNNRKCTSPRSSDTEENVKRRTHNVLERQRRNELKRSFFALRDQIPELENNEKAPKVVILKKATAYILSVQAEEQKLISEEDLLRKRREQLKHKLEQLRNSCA
Method in brief: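 Cells of the HepG2 human liver line bear multiple cis-driven reporter transcription units. Reporter mRNA after 24 h exposure is reverse-transcribed, amplified, labelled and resolved by capillary electrophoresis, with gain- or loss-of-signal fitting relative to DMSO.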

[3] = ATG_NF_kB_CIS: Attagene CIS-FACTORIAL HepG2 Assay for human Nuclear Factor Kappa B (NF-kB) (AID 2282991); conditions: HepG2 Attagene cis-factorial NF-kB reporter mRNA; actives raise or lower the signal
Method in brief: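 Endpoint from a 52-component multiplexed HepG2 reporter panel: cis-regulated transcription units transiently transfected, 24 h dosing, reporter mRNA quantified by RT-PCR and capillary electrophoresis, scored as increase or decrease against DMSO.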

[4] = ATG_NRF2_ARE_CIS: Attagene CIS-FACTORIAL HepG2 Assay for human Nuclear Factor Erythroid 2 Related Factor 2 (NFR2) response to Antioxidant Response Elements (ARE) (AID 2282992); conditions: HepG2 Attagene ARE/NRF2 reporter, transcription factor activity; actives raise or lower the signal
Method in brief: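 Multiplexed reporter mRNA profiling in HepG2 after a 24 h chemical exposure. Curves fitted in both directions relative to DMSO negative control.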

[5] = ATG_Oct_MLP_CIS: Attagene CIS-FACTORIAL HepG2 Assay for human Octamer-Binding Transcription Factor (Oct) (AID 2282993); conditions: HepG2 Attagene cis-factorial Oct reporter, mRNA; actives raise or lower the signal
Method in brief: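 Cells of the HepG2 line express promoter-controlled reporter sequences whose mRNA levels, after 24 h treatment, are measured by RT-PCR and capillary electrophoresis. Increases and decreases are scored relative to DMSO.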

[6] = molecular target: Cellular tumor antigen p53 (Homo sapiens) (UniProt P04637); assay: ATG_p53_CIS: Attagene CIS-FACTORIAL HepG2 Assay for human p53 Transcription Factor (AID 2282994); conditions: HepG2 p53 cis-element reporter, Attagene mRNA; actives raise or lower the signal
Chain of Cellular tumor antigen p53 (Homo sapiens) (P04637 whole entry, looked up): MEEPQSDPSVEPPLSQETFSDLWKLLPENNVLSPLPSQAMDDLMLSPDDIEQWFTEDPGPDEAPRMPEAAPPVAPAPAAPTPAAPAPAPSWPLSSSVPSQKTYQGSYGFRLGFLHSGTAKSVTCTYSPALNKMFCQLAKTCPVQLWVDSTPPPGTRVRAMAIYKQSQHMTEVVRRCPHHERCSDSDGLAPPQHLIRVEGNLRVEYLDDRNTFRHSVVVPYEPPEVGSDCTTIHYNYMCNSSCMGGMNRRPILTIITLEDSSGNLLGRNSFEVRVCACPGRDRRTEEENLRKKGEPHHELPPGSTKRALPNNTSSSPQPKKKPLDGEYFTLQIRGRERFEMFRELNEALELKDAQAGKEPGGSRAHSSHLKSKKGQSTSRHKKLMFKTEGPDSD
Method in brief: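 Multiplexed reporter mRNA assay in human HepG2 liver cells; cis-regulated units report endogenous factor activity. Values come from bidirectional curve fitting against DMSO negative control after 24 h treatment.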

[7] = BSK_3C_TissueFactor: BioMAP Diversity Plus: 3C Assay for Tissue Factor Biomarker Activity (AID 2282997); conditions: BioMAP 3C HUVEC, tissue factor biomarker readout; actives raise or lower the signal
Method in brief: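 Dosing of human umbilical vein endothelial cells preceded a 24 h incubation. Tissue Factor was then read by ELISA, with increases and decreases both scored relative to DMSO controls.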

[8] = BSK_3C_uPAR: BioMAP Diversity Plus: 3C Assay for Urokinase-type plasminogen activator receptor (uPAR) Biomarker Activity (AID 2282998); conditions: BioMAP 3C HUVEC, uPAR biomarker ELISA; actives raise or lower the signal
Method in brief: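 Endothelial primary cells of human umbilical vein origin received test chemical; 24 h later uPAR was assayed by ELISA. Fitting was bidirectional, DMSO as negative control.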

[9] = BSK_3C_VCAM1: BioMAP Diversity Plus: 3C Assay for Vascular cell adhesion molecule 1 (VCAM1) Biomarker Activity (AID 2282999); conditions: BioMAP 3C HUVEC, VCAM1 ELISA, cytokine-stimulated; actives raise or lower the signal
Method in brief: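 Endothelial cells from human umbilical vein are treated with test chemical. At 24 h, VCAM-1 is measured by ELISA, and responses in either direction are fitted relative to DMSO.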

[10] = BSK_4H_Eotaxin3: BioMAP Diversity Plus: 4H Assay for Eotaxin 3 Biomarker Activity (AID 2283000); conditions: primary human endothelial cells (HUVEC); actives raise or lower the signal
Method in brief: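 Human umbilical vein endothelial cells (BSK_4H system) dosed with test chemical; Eotaxin-3 (CCL26) measured by ELISA 24 h after dosing. Bidirectional curve fitting relative to DMSO negative control as baseline.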

[11] = molecular target: human Peroxisome Proliferator-activated Receptor alpha (PPARa), PPARA (gene 5465) (UniProt Q07869); assay: ATG_PPARa_TRANS: Attagene TRANS-FACTORIAL HepG2 Assay for human Peroxisome Proliferator-activated Receptor alpha (PPARa) (AID 2283001; active = hit-call score of the fitted dose curve at least 0.9, where 1 is the maximum;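 as to AC50: potency for gain of reporter signal over DMSO so agonist or activator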)
Chain of human Peroxisome Proliferator-activated Receptor alpha (PPARa), PPARA (gene 5465) (Q07869 whole entry, looked up, the tested form may be a part): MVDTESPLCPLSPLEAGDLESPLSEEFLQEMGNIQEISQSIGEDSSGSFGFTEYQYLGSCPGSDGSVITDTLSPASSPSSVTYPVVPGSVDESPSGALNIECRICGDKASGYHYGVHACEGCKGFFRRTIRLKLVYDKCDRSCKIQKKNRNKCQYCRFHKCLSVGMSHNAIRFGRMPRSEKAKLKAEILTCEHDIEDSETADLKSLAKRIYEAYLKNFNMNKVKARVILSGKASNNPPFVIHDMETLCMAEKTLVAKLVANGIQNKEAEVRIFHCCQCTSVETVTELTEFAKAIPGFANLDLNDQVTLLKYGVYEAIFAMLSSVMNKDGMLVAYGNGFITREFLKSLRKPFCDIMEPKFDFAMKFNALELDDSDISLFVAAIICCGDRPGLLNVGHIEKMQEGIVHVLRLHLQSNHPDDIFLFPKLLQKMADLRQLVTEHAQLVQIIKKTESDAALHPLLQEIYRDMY
Method in brief: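 Read-out is fluorescence of reporter cDNA fragments resolved by capillary electrophoresis after RT-PCR. Human HepG2 liver cells carried transfected PPARa-Gal4 chimera and GAL4-UAS reporter units, treated 24 h; activity scored as increase over DMSO.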

[12] = molecular target: human Peroxisome Proliferator-activated Receptor delta (PPARd), PPARD (gene 5467) (UniProt Q03181); assay: ATG_PPARd_TRANS: Attagene TRANS-FACTORIAL HepG2 Assay for human Peroxisome Proliferator-activated Receptor delta (PPARd) (AID 2283002; active = hit-call score of the fitted dose curve at least 0.9, where 1 is the maximum)
Chain of human Peroxisome Proliferator-activated Receptor delta (PPARd), PPARD (gene 5467) (Q03181 whole entry, looked up): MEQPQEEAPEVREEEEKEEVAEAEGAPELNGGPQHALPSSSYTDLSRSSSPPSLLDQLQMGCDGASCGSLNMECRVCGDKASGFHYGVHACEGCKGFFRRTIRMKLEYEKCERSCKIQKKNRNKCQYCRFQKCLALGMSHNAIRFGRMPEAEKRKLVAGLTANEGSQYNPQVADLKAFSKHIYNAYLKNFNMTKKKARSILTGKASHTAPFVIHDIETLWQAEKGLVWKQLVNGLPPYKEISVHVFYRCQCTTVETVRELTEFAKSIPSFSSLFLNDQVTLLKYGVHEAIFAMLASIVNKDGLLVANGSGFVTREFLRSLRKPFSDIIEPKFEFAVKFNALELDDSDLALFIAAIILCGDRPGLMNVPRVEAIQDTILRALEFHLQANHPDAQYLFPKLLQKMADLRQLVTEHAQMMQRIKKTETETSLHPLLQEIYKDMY
Method in brief: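 Cell-based TRANS reporter: HepG2, transient MRTU transfection, 24 h exposure. Readout = reporter mRNA (RT-PCR/CE, 6-FAM). Gain-of-signal fit vs DMSO control.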

[13] = read-out: Intercellular Adhesion Molecule 1 (ICAM1), ICAM1 (gene 3383); assay: BSK_3C_ICAM1: BioMAP Diversity Plus: 3C Assay for Intercellular Adhesion Molecule 1 (ICAM1) Biomarker Activity (AID 2283003); conditions: primary human endothelial cells (HUVEC); actives raise or lower the signal
Method in brief: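 ICAM-1 levels measured by ELISA after HUVEC cultures in the 3C system had been dosed for 24 h. Gain or loss of signal relative to DMSO was fitted in both directions.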

[14] = molecular target: human Retinoic Acid Receptor beta (RARb), RARB (gene 5915) (UniProt P10826); assay: ATG_RARb_TRANS: Attagene TRANS-FACTORIAL HepG2 Assay for human Retinoic Acid Receptor beta (AID 2283004; active = hit-call score of the fitted dose curve at least 0.9, where 1 is the maximum)
Chain of human Retinoic Acid Receptor beta (RARb), RARB (gene 5915) (P10826 whole entry, looked up, the tested form may be a part): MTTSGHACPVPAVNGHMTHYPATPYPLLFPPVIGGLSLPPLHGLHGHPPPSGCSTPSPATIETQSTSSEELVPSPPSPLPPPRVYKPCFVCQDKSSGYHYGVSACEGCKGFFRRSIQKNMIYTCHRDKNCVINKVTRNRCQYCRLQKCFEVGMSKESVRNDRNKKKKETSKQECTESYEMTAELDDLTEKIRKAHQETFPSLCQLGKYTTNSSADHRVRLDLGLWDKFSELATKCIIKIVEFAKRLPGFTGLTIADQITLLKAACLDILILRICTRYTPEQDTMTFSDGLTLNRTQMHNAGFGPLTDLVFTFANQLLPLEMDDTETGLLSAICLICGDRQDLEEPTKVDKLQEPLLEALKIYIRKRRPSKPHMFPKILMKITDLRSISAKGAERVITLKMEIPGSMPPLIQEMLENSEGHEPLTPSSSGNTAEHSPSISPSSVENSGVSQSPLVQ
Method in brief: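 Induction of reporter mRNA from a chimeric RARb-Gal4 construct was measured by RT-PCR, FAM labelling, HpaI digestion and capillary electrophoresis. Measurements followed 24 h compound treatment of transiently transfected human HepG2 liver cells, with DMSO as baseline.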

[15] = molecular target: Retinoic acid receptor alpha (Homo sapiens) (UniProt P10276); assay: ATG_RARa_TRANS: Attagene TRANS-FACTORIAL HepG2 Assay for human Retinoic Acid Receptor alpha (RARa) (AID 2283005; active = hit-call score of the fitted dose curve at least 0.9, where 1 is the maximum)
Chain of Retinoic acid receptor alpha (Homo sapiens) (P10276 whole entry, looked up, the tested form may be a part): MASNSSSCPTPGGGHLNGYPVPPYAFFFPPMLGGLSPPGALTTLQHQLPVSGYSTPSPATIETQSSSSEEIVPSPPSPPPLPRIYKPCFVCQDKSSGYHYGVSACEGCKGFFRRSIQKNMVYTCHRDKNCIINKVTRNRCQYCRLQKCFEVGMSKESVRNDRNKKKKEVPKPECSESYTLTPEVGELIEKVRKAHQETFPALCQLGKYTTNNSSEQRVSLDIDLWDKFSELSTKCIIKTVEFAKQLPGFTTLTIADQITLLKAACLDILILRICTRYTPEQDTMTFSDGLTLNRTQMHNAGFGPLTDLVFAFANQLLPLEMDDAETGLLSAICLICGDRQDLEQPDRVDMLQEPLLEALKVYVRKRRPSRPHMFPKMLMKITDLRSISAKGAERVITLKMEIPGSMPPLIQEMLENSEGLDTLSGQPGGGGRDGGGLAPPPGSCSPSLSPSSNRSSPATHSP
Method in brief: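 Reporter transcripts, measured by RT-PCR with fluorescent labeling and capillary electrophoresis after 24 h dosing, reflect activity of an exogenous human RARa–GAL4 fusion in transiently transfected HepG2. Fitted for increase relative to DMSO.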

[16] = BSK_3C_Proliferation: Cell Proliferation Assessment in the BioMAP Diversity Plus: 3C Assay (AID 2283006); conditions: primary human endothelial cells (HUVEC);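 as to AC50: potency may reflect either rise or fall in cell number versus DMSO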
Method in brief: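 Read-out is total protein by SRB absorbance at 560 nm, taken as a proxy for relative cell number. Primary human umbilical vein endothelium cultured below confluence was dosed for 48 h, TCA-fixed and SRB-stained; curves were fitted bidirectionally versus DMSO.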

[17] = molecular target: Peroxisome proliferator-activated receptor gamma (Homo sapiens) (UniProt P37231); assay: ATG_PPARg_TRANS: Attagene TRANS-FACTORIAL HepG2 Assay for human Peroxisome Proliferator-activated Receptor-gamma (PPARg) (AID 2283007; active = hit-call score of the fitted dose curve at least 0.9, where 1 is the maximum)
Chain of Peroxisome proliferator-activated receptor gamma (Homo sapiens) (P37231 whole entry, looked up, the tested form may be a part): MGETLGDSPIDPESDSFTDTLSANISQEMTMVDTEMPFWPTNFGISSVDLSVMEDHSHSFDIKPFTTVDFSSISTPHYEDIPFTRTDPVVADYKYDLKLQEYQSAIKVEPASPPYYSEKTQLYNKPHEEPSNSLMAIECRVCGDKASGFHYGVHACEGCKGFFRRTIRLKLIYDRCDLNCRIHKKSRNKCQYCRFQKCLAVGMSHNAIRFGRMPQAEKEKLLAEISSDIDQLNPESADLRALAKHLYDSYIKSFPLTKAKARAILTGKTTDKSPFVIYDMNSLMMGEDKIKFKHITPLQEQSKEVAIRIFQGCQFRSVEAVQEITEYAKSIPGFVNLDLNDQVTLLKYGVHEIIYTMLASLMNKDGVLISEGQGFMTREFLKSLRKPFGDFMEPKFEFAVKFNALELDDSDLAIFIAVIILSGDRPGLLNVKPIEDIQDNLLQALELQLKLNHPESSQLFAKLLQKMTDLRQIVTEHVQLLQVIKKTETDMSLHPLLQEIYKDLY
Method in brief: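 Endpoint reflects upward reporter mRNA change versus DMSO controls. Setup: transiently transfected HepG2, GAL4-UAS reporters driven by chimeric NR-Gal4, 24 h incubation, RT-PCR with capillary electrophoresis read-out.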

[18] = molecular target: Nuclear receptor subfamily 1 group I member 2 (Homo sapiens) (UniProt O75469); assay: ATG_PXR_TRANS: Attagene TRANS-FACTORIAL HepG2 Assay for human Pregnane X Receptor (PXR) (AID 2283008; active = hit-call score of the fitted dose curve at least 0.9, where 1 is the maximum)
Chain of Nuclear receptor subfamily 1 group I member 2 (Homo sapiens) (O75469 whole entry, looked up, the tested form may be a part): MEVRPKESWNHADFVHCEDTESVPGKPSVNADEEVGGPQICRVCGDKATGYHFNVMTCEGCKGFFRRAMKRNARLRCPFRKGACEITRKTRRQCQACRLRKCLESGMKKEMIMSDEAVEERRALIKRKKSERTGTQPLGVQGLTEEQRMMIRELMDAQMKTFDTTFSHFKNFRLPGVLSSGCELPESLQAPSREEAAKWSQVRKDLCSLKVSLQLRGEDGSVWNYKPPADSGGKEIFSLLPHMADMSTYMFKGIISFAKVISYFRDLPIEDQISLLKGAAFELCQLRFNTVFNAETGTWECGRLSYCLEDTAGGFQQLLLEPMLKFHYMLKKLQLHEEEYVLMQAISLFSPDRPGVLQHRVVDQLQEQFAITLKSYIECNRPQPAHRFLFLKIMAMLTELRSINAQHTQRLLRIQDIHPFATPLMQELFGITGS
Method in brief: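 Measures mRNA induction of a GAL4-UAS-driven reporter in human HepG2 cells transiently expressing PXR fused to Gal4, following 24 h treatment. DMSO served as negative control and baseline.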

[19] = molecular target: human Retinoic Acid Receptor gamma (RARg), RARG (gene 5916) (UniProt P13631); assay: ATG_RARg_TRANS: Attagene TRANS-FACTORIAL HepG2 Assay for human Retinoic Acid Receptor gamma (RARg) (AID 2283009; active = hit-call score of the fitted dose curve at least 0.9, where 1 is the maximum)
Chain of human Retinoic Acid Receptor gamma (RARg), RARG (gene 5916) (P13631 whole entry, looked up): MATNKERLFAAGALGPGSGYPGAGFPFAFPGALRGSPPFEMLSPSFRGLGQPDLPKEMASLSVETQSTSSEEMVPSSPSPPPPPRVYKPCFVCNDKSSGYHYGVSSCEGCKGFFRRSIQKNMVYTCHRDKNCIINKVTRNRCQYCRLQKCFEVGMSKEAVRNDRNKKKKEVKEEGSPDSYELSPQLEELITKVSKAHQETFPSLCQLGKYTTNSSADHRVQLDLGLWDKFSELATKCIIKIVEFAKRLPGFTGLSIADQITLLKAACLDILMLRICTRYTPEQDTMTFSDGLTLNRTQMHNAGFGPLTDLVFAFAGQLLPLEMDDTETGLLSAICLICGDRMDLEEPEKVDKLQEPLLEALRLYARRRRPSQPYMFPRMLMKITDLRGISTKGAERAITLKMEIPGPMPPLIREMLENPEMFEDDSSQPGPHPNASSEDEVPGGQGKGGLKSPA
Method in brief: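 Transient transfection of HepG2 with multi-reporter constructs, then 24 h chemical treatment. Total RNA isolated, reverse-transcribed, PCR-amplified, fluorescently labelled and resolved by capillary electrophoresis; activity scored as mRNA induction versus DMSO.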

[20] = molecular target: human RAR-related Orphan Receptor beta (RORb), RORB (gene 6096) (UniProt Q92753); assay: ATG_RORb_TRANS: Attagene TRANS-FACTORIAL HepG2 Assay for human RAR-related Orphan Receptor beta (RORb) (AID 2283010; active = hit-call score of the fitted dose curve at least 0.9, where 1 is the maximum)
Chain of human RAR-related Orphan Receptor beta (RORb), RORB (gene 6096) (Q92753 whole entry, looked up, the tested form may be a part): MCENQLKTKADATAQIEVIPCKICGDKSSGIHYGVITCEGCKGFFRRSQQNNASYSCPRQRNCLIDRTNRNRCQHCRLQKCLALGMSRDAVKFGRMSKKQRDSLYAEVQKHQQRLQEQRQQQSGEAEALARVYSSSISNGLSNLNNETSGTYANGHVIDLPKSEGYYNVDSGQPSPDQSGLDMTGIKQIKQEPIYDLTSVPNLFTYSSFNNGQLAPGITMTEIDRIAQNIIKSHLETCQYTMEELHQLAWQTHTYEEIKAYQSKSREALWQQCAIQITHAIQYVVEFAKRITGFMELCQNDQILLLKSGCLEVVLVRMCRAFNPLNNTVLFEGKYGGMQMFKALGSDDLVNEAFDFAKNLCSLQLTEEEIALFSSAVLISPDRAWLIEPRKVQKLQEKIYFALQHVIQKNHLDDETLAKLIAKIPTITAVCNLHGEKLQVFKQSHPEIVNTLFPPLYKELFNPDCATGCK
Method in brief: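 Readout is reporter-gene mRNA induction, detected as fluorescence after RT-PCR and capillary electrophoresis, fitted for gain of signal against DMSO controls. Transiently transfected HepG2 liver cells carrying GAL4-UAS reporter constructs were treated for 24 hours.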

Measured: AC50

Cc1cccc2c1ccc1ccccc12
active: [7] 0.0495 µM | [16] 20 µM | [18] 11.2 µM
inactive: all other assays above

CCCCCCCCCCCCCC[n+]1ccccc1
active: [4] 0.172 µM | [11] 177 µM | [17] 13.6 µM
not listed: [7] | [8] | [9] | [10] | [13] | [16] | [20]
inactive: all other assays above

CN(CCO)S(=O)(=O)C(F)(F)C(F)(F)C(F)(F)C(F)(F)C(F)(F)C(F)(F)C(F)(F)C(F)(F)F
inactive: [1] | [2] | [3] | [4] | [5] | [6] | [7] | [8] | [9] | [10] | [11] | [12] | [13] | [14] | [15] | [16] | [17] | [18] | [19] | [20]
active: [16] 0.662 µM

C=CC(C)(CCC=C(C)C)OC(C)=O (stereo unspecified)
active: [7] 27.8 µM | [8] 31.5 µM | [10] 34.2 µM | [16] 34.2 µM | [18] 29.5 µM
not listed: [12] | [14] | [15] | [17] | [19]
inactive: all other assays above

C=C(c1ccc(C(=O)O)cc1)c1cc2c(cc1C)C(C)(C)CCC2(C)C
inactive: [1] | [2] | [3] | [5] | [12] | [18]
active: [2] 26 µM | [3] 11.1 µM | [5] 11.1 µM | [11] 33.6 µM

COC(=O)C(F)(F)C(F)(F)C(F)(F)C(F)(F)C(F)(F)F
inactive: [1] | [2] | [3] | [4] | [5] | [6] | [11] | [12] | [14] | [18] | [19]

CCCCCCCCCC=CCC1CC(=O)OC1=O (stereo unspecified)
active: [3] 54.9 µM
inactive: [1] | [2] | [4] | [5] | [6] | [11]

CC(C)(O)C(=O)c1ccccc1
inactive: [1] | [2] | [3] | [4] | [5] | [6] | [11] | [12] | [14] | [15]
active: [18] 30 µM

C=CC(=C)CC/C=C(\C)CCC=C(C)C
active: [4] 19 µM | [18] 6.93 µM
not listed: [11] | [17] | [19]
inactive: all other assays above

Cc1cc(C(=C2C=CC(=Nc3ccc(S(=O)(=O)O)cc3)C=C2)c2ccc(Nc3ccc(S(=O)(=O)O)cc3)cc2)cc(S(=O)(=O)O)c1N
inactive: [1] | [2] | [3] | [4] | [5] | [6] | [11] | [12] | [17] | [18] | [20]

COc1ccccc1NC(=O)c1cc2ccccc2cc1O
inactive: [3] | [4] | [11] | [19]
active: [1] 30.4 µM | [2] 100 µM | [5] 26.7 µM | [6] 17.4 µM | [17] 8.06 µM | [18] 1.23 µM

O=C(O)c1cccc(C(=O)O)n1
inactive: [1] | [2] | [3] | [4] | [5] | [6] | [12]

CC(C)(c1ccc(Oc2ccc(N)cc2)cc1)c1ccc(Oc2ccc(N)cc2)cc1
inactive: [1] | [2] | [3] | [5] | [6] | [12]
active: [4] 3.71 µM | [17] 1.69 µM | [18] 2.28 µM

O=CC(F)(F)C(F)(F)C(F)(F)F
inactive: [1] | [2] | [3] | [4] | [5] | [6] | [12] | [17] | [18] | [20]

NC(C(F)(F)F)C(F)(F)F
inactive: [1] | [2] | [3] | [4] | [5] | [6] | [11] | [18] | [19]

CCOC=C(C(=O)OCC)C(=O)OCC
inactive: [1] | [2] | [3] | [4] | [5] | [6] | [11] | [12] | [17] | [18] | [19]

O=C1OC(=O)C(F)(F)C1(F)F
inactive: [1] | [2] | [3] | [4] | [5] | [6] | [11] | [14] | [15] | [17] | [19]

CCCCCCCC(OC)OC
inactive: [1] | [2] | [3] | [4] | [5] | [6] | [12] | [17]

Nc1cc(Cl)c(-c2cc(Cl)c(N)cc2Cl)cc1Cl
inactive: [3] | [6] | [12] | [20]
active: [1] 17.3 µM | [2] 7.12 µM | [4] 12.5 µM | [5] 11.1 µM | [17] 14.5 µM | [18] 4.7 µM
